Among the test systems are SK-MEL-2 melanoma; EKVX NSCLC; SN12C renal; UO-31 renal; TK-10 renal; ACHN renal; CAKI-1 renal; A498 renal; CCRF-CEM leukemia; MOLT-4 leukemia.
Common to all, as to experiment: NCI-60 one-dose screen, 48 h (100 = growth as untreated, 0 = no growth, -100 = all killed)
Conditions in all cases: 10 µM unless noted

In PubChem BioAssay (NCI) one finds growth data, which are given here for twelve molecules.

SMILES strings stand for the structures. Compounds without any hit were thinned out: in the full panel of roughly 83,000, 20% have a hit.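 Step 1: grow cells in 96-well plates. Step 2: add test compound at a single concentration. Step 3: incubate 48 h. Step 4: record percent growth.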 Values without a mark were called inactive. Active and inactive are the calls of the source. The calls were made as follows: active = growth percent below 10; inactive = the rest.

For `C=C1C(=O)O[C@H]2[C@H]1CC/C(COC(=O)N[C@H]1C[C@H](O[C@H]3C[C@](O)(C(=O)CO)Cc4c(O)c5c(c(O)c43)C(=O)c3c(OC)cccc3C5=O)O[C@@H](C)[C@H]1O)=C\CC[C@@]1(C)O[C@@H]21`, the growth is 85.5% in the assay with SK-MEL-2 melanoma; 103% with EKVX NSCLC; 34.9% in the assay on SN12C renal; 83.1% in the assay with UO-31 renal; 64.9% with TK-10 renal; 88.9% in the assay with ACHN renal. For the same molecule, the growth in the assay with CAKI-1 renal is 61.7%; in the assay with A498 renal, 70.5%; in the assay with CCRF-CEM leukemia, -18.2% (active); in the assay on MOLT-4 leukemia, -5.6% (active).
With `CCCNC(=O)Oc1ccc(/C(=C(/C)Cc2ccc(OC)cc2)c2ccc(OCCCN(C)C)cc2)cc1`, the growth with SK-MEL-2 melanoma was 96.5%; in the assay with EKVX NSCLC, 85.7%; in the assay on SN12C renal, 84%; in the assay with UO-31 renal, 60.6%; with TK-10 renal, 88.3%; with ACHN renal it was 99.4%. The growth was 101% with CAKI-1 renal, 97.6% in the assay on A498 renal, 56.4% in the assay with CCRF-CEM leukemia and 33.1% in the assay with MOLT-4 leukemia.
`O=C(/C=C(/C=C/c1cccc2[nH]ccc12)OB(F)F)/C=C/c1cccc2[nH]ccc12`: the growth was -57.9% (active) in the assay on SK-MEL-2 melanoma; -30.9% (active) in the assay with EKVX NSCLC; -1.2% (active) with SN12C renal; -77.6% (active) in the assay with UO-31 renal; -37.9% (active) in the assay on TK-10 renal; -70.3% (active) with ACHN renal. Also, the growth in the assay with CAKI-1 renal was -73.6% (active); with A498 renal, -35.2% (active); with CCRF-CEM leukemia, -32.1% (active); in the assay on MOLT-4 leukemia, -11.9% (active).
Consider `O=C1NC(=O)c2c1c1c3ccccc3ccc1c1[nH]c3ccc(Br)cc3c21`, for which the growth in the assay on SK-MEL-2 melanoma was 35.4%; in the assay on EKVX NSCLC, 18%; in the assay with SN12C renal, 9.28% (active); in the assay on UO-31 renal it was 2.24% (active); in the assay on TK-10 renal, 36.8%; in the assay with ACHN renal it was 1.55% (active). Also, the growth was 15.8% in the assay on CAKI-1 renal, -10.7% (active) in the assay with A498 renal, 10.8% with CCRF-CEM leukemia and 9.35% (active) in the assay on MOLT-4 leukemia.
As to `N#Cc1c(NC(=O)c2ccccc2)sc2c1CCC(=O)C2`, the growth is 13.6% in the assay with SK-MEL-2 melanoma; 21.7% in the assay on EKVX NSCLC; 11.6% with SN12C renal; -16.4% (active) with UO-31 renal; 39.5% in the assay with TK-10 renal; 5.88% (active) with ACHN renal. Moreover, the growth with CAKI-1 renal was -27.3% (active); in the assay on A498 renal, 78.3%; in the assay with CCRF-CEM leukemia it was 7.52% (active); in the assay on MOLT-4 leukemia, 8.12% (active).
With `COc1cc(-c2csc(NC(=O)c3cc(-n4cnc(C)c4)cc(C(F)(F)F)c3)n2)cc(OC)c1OC`, the growth in the assay with SK-MEL-2 melanoma is 67.6%; with EKVX NSCLC, 69.1%; with SN12C renal it was 44.1%; with UO-31 renal it was 29.8%; with TK-10 renal, 85.6%; in the assay with ACHN renal, 54.3%. For the same molecule, the growth with CAKI-1 renal was 62.8%; in the assay with A498 renal, 60.6%; with CCRF-CEM leukemia it was 24.4%; with MOLT-4 leukemia it was 37.3%.
For the molecule `N#Cc1c(N)nnn1Cc1cc(=O)oc2c1ccc1ccccc12`, the growth in the assay on SK-MEL-2 melanoma is 94.6%; with EKVX NSCLC, 76.1%; with SN12C renal it was 94.2%; in the assay with UO-31 renal it was 72.8%; with TK-10 renal it was 115%; in the assay on ACHN renal, 97.6%. Moreover, the growth in the assay with CAKI-1 renal is 98%; with A498 renal, 89.7%; in the assay with CCRF-CEM leukemia, 90.9%; in the assay on MOLT-4 leukemia, 89%.
For the molecule `CC/C(=C(/c1ccc(Cl)cc1)c1ccc(OCCN2CCCC2)cc1)c1ccc(OC)cc1`, the growth in the assay with SK-MEL-2 melanoma is 105%; in the assay on EKVX NSCLC, 65.1%; in the assay on SN12C renal, 79.5%; in the assay with UO-31 renal, 59.5%; in the assay with TK-10 renal, 76.9%; in the assay with ACHN renal, 78.6%. In addition, the growth with CAKI-1 renal was 82%; in the assay on A498 renal, 108%; in the assay with CCRF-CEM leukemia, 40.6%; in the assay with MOLT-4 leukemia, 32%.
For `C#Cc1cccc(Nc2ncnc3ccc(-c4cnc(N)nc4)cc23)c1`, the growth is 19.8% in the assay with SK-MEL-2 melanoma; 2.36% (active) with EKVX NSCLC; 7.3% (active) in the assay on SN12C renal; -5.12% (active) with UO-31 renal; -9.72% (active) with TK-10 renal; 3.99% (active) in the assay with ACHN renal. Further, the growth in the assay on CAKI-1 renal was 2.19% (active); in the assay on A498 renal, -44.6% (active); with CCRF-CEM leukemia it was 35.7%; with MOLT-4 leukemia, 19.6%.
For the molecule `Cn1c(=O)c2[nH]c(N/N=C/c3ccccc3Br)nc2n(C)c1=O`, the growth with SK-MEL-2 melanoma was 120%; in the assay on EKVX NSCLC, 128%; in the assay on SN12C renal it was 104%; with UO-31 renal, 92.4%; with TK-10 renal, 82.8%; in the assay on ACHN renal it was 105%. For the same molecule, the growth is 93.4% with CAKI-1 renal, 92.9% in the assay on A498 renal, 104% in the assay on CCRF-CEM leukemia and 98.3% with MOLT-4 leukemia.
As for `COc1ccc2nc3ccc(OC)cc3c(SCCCN)c2c1`, the growth in the assay on SK-MEL-2 melanoma was 110%; in the assay with EKVX NSCLC, 87.1%; with SN12C renal, 67.9%; with UO-31 renal, 53.3%; with TK-10 renal it was 114%; in the assay on ACHN renal, 43.7%. In addition, the growth was 74.1% in the assay with CAKI-1 renal, 83.2% with A498 renal, 10.5% in the assay with CCRF-CEM leukemia and -5.22% (active) in the assay with MOLT-4 leukemia.
As to `COc1ccc2[nH]cc(-c3nc(-c4c[nH]c5ccncc45)cs3)c2c1`, the growth in the assay with SK-MEL-2 melanoma is 84.7%; in the assay with EKVX NSCLC it was 10.8%; with SN12C renal it was 71.9%; in the assay on UO-31 renal, 49%; in the assay with TK-10 renal it was 71.1%; in the assay with ACHN renal, 4.58% (active). The growth with CAKI-1 renal is 9.06% (active); in the assay with A498 renal, 81.5%; with CCRF-CEM leukemia, -7.05% (active); in the assay on MOLT-4 leukemia, -8.02% (active).
